For 67 compounds, INHIBITION results are on record in ChEMBL document CHEMBL4513216, “Probing the Open Global Health Chemical Diversity Library for Multistage-Active Starting Points for Next-Generation Antimalarials” (ACS Infect Dis, 2020).

The campaign covered roughly 65,000 compounds. About 2,100 (3.2%) showed an effect of 50% or more. The median lay at about -52%. This excerpt belongs to a sample that is enriched for strong results.

The assay deals with Plasmodium falciparum. Description: Screen against P. falciparum Asexual Blood Stage (ABS), at 5uM. In kind it is functional, Dd2. Particulars: tested at 5 uM.
Take `O=C1c2cc(Br)cc(Br)c2OCC1(CN1CCCC1)CN1CCCC1`: the INHIBITION is -65.9%.
For `Cc1noc(C)c1CN1CCO[C@H]2CN(Cc3cccc(F)c3)C[C@H]21` the value was -32.1%; for `COc1cc(CNCc2ccnc(N3CCOCC3)c2)cc(OC)c1`, -50.4%.
`C[C@@H]1CN(C2(C(=O)N3CCSCC3)Cc3ccccc3C2)C[C@H](C)O1`: the INHIBITION is given as -238%.
In the case of `CN(C)C[C@H]1OC[C@@H]2CCN(S(=O)(=O)c3ccccc3)C[C@@H]21`, the INHIBITION is -3.11%.
Then `O=C(CCN1CCCC1C1CCCCC1)N1CCc2sccc2C1` (configuration not stated), with 59.9%; and `CN(C)CCC1CCCCN1Cc1cnc(-c2ccccn2)nc1` (configuration not stated), with 38.9%.
For the compound `Cc1cc(C)c2nc(C)c(C(=O)N3CCC(N4CCCC4)CC3)cc2c1`, the INHIBITION is recorded as -39.3%.
For `Cc1nc(NCc2cccnc2)cc(C2COCCN2)n1` (configuration not stated) the value was -124%.
As for `C[C@@H]1CN(CCOCc2ccccc2)CC[C@@]1(O)C1CCC1`, the INHIBITION came to 54.7%.
For `Cc1nc(C2CN(Cc3scnc3C)CCO2)cc(N(C)C)n1` (configuration not stated) the value was -79.5%; for `CCc1ccc(C(=O)N2CC[C@H](Oc3cccnc3C)[C@@H](O)CC2)cc1`, -41%; for `CN(C)C(=O)C1CCCN(C(=O)c2ccccc2-n2cc(CN)cn2)C1` (configuration not stated), 25.8%.
Take `CN1CCCN(c2nccc(-c3cncnc3C3CCCCC3)n2)CC1`: the INHIBITION is listed as 61.6%.
As to `CC(=O)N1CC[C@@]2(O)CCCC[C@H]2[C@@H]1c1ccc2c(c1)OCO2`, the INHIBITION was -87.3%.
For `Cc1ccc(C)n1C(C)C(=O)N1CCCN(Cc2cscn2)CC1` (configuration not stated) the value was -16.5%; for `Clc1cccc(N2CCC(NCc3ncc[nH]3)C2)c1` (configuration not stated), 66.6%.
For `CSC(C)(C)CNC(=O)NC1CCN(CC=C(C)C)CC1`, the INHIBITION is -10.7%.
For `COCC1(C(=O)N[C@H]2CN(c3nnc(C)s3)C[C@@H]2C2CC2)CCC1` the value was -176%; for `O=C1COC2(CCN(CC3CC3)CC2)CN1c1ccsc1`, -43%; for `O=c1cc(C2CCNCC2)nc(Cc2cccc(Cl)c2)[nH]1`, -25.9%.
For `c1cc(C2CC2)n2cnc(C3CN(Cc4ccncc4)CCO3)c2c1` (configuration not stated) the value was -50%; for `Cc1cc2c(cc1Cl)C=CC1(CCN(CC(=O)N3CCCC3)CC1)O2`, 59.9%; for `Cc1cc(C)nc(N2CCC(OCCN3CCCCC3)C2)n1` (configuration not stated), 13.3%.
For `CCOCCNc1nc(-c2ccncc2)nc2c1CCNCC2` the value was -46.1%.
As for `c1ccc(-n2cc(CN3CCCC3Cn3cncn3)nn2)cc1` (configuration not stated), the INHIBITION is given as -14%.
For `CCNC(=O)[C@@H]1C[C@H](N)CN1Cc1ccc(-c2cc[nH]n2)o1` the value was -81.2%; for `O=C(C1CCC1)N1CCN(Cc2ccsc2)[C@H]2CS(=O)(=O)C[C@H]21`, -87.7%; for `Cc1ccccc1C(C(=O)NCCSC(F)(F)F)N(C)C` (configuration not stated), 46.1%.
For `CCN1CC(C(=O)NCCOc2ccc3c(c2)OCO3)CC1=O` (configuration not stated) the value was -196%; for `CN(Cc1nccn1C)C1CCCN(CCCc2ccccc2)C1` (configuration not stated), 63.9%; for `Cn1cnc2c1C(COCc1ccccc1)N(Cc1ccncc1)CC2` (configuration not stated), 51.6%.
For `Cc1nc(C(=O)N(C)[C@@H]2CCC[C@@H](Oc3ccccc3)[C@@H]2O)co1` the value was -3.45%; for `CC(CCc1ccc(F)c(F)c1)NS(=O)(=O)Cc1ccon1` (configuration not stated), -44.6%.
Consider `Cc1cnn(CCNCC(O)COc2ccc(F)cc2)c1` (configuration not stated), for which the INHIBITION is 47.3%.
For `CN(C)c1nc(N)nc(CN2CCC(c3nc4ccccc4o3)CC2)n1` the value was 7.31%; for `COc1ccc(S(=O)(=O)N2C[C@@H]3CN(C)CCO[C@@H]3C2)cc1`, 60.2%; for `O=C(N1CCc2ccccc2CC1)C1(O)Cc2ccccc2C1`, 58.7%.
Then `COc1cc(-c2ccc(F)c3c2OC(CN)C3)cc(OC)c1OC` (configuration not stated), with -12.8%; and `COc1ccc(C(C)NCc2ccc(OC)c(OC)c2OC)cc1F` (configuration not stated), with 36%.
For `CO[C@H]1C[C@@H](O)C12CCN(C(=O)CCCOc1ccccc1)CC2` the value was -224%; for `CC1=C[C@@H](CN2CCCC2)[C@H](C(C)C)C[C@H]1Cc1nnc(C)o1`, 0.0851%; for `c1cnc(N2CC3(CCN(C4CCOCC4)CC3)c3ccccc32)nc1`, 64%.
Consider `Cc1ccc(CN(CCCN2CCOCC2)Cc2cnn(C)c2)o1`, for which the INHIBITION is -2.55%.
For `CCn1c(=NC(=O)CSCC(=O)Nc2nccs2)sc2ccccc21` the value was 32.3%; for `O=C(CCc1ccccn1)N1CCCC(n2cncn2)C1` (configuration not stated), -46.3%; for `CCN1CCCC(O)(CN(C)Cc2ccc(C)o2)C1` (configuration not stated), 20.1%.
Turning to `CC(C)COc1cncc(N2CCCN(c3ncccn3)CC2)n1`, the INHIBITION was -186%.
For `CC(C)NC(=O)NCC1(COc2cnccn2)C[C@@H](O)[C@@H](O)C1` (some centres not stated) the value was -54.9%; for `Cc1ccc(CN2CCC3(CC2)CN(c2ccccc2)C(=O)CO3)o1`, -69%.
For `O=C(CCc1nccs1)N1CCN(c2ccccn2)CC1` the value was -127%.
With `CCn1c(CN2CCN(CC(N)=O)CC2)nc2c(F)cccc21`, the INHIBITION is recorded as -147%.
Then `COc1ccc(-n2cc(CCO)cn2)cc1C`, with -136%; and `NC(=O)CN1CCCC(c2nccnc2Oc2cccc(F)c2)C1` (configuration not stated), with -47.7%; and `O=C(N1CCSCC1)C1(O)Cc2ccccc2C1`, with -41.2%.
Take `CN1CCCC1c1cc2cccnc2n1Cc1ccc(F)cc1` (configuration not stated): the INHIBITION amounted to 69.9%.
As to `CN(Cc1ccco1)C(=O)C1CCCc2ccccc21` (configuration not stated), the INHIBITION was -142%.
For `c1cnc(N2CCC(OCCN3CCCCC3)C2)nc1` (configuration not stated) the value was -58%; for `CN(C)CC1CSCCCN1S(=O)(=O)c1ccc(C(F)(F)F)cc1` (configuration not stated), 60.7%.
Consider `CNc1cc(-c2ccc(COCCN)cc2)c2cc[nH]c2n1`, for which the INHIBITION came to 2.35%.
For the compound `Cc1ccc(CN2C[C@@H]3C[C@H](C(=O)Nc4cccnc4)[C@H](C2)O3)cc1`, the INHIBITION is 41.3%.
Then `CN(C)c1nc(N2CCCC2)nc2c1CCN(Cc1nccn1C)CC2`, with 7.51%; and `Cc1ccc(CN2Cc3nccn3CC(CN(C)C)C2)s1` (configuration not stated), with -47.7%.
Then `CC(C)(C)NC(=O)c1ccn(COc2ccccc2Cl)n1`, with -35.7%; and `OCC1(O)CCCN(Cc2ccccc2OCCc2ccccc2)CC1` (configuration not stated), with 65.1%.
Then `CC(=O)c1ccc(OCC(=O)NS(=O)(=O)c2ccc(C)s2)cc1`, with -93.5%; and `COc1ncccc1CNCc1c(C(C)C)nn(C)c1Cl`, with 51.7%.
